Assay results published in PubChem BioAssay.
“And” between values parts separate entries of the source, which are not always exact repeats. Equal values may be shown once. Records with an inconclusive call do not appear. The source made the active and inactive calls. Rule as the data show it, unless noted: active = inhibition above about 80%; inactive = the rest.

Tests used:
[1] = growth inhibition of DIPG glioma cells, dose response, cell-based, SU-DIPG-XIII, MIPE4.0, CellTiter-Glo, qHTS (AID 1347061; cut-off not given, nearly all actives have AC50 up to about 37 µM;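 also: cells exposed to compound for 48 hours before readout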); settings: SU-DIPG-XIII viability, CellTiter-Glo ATP luminescence
[2] = growth inhibition of DIPG glioma cells, dose response, cell-based, SU-DIPG-IV, MIPE4.0, CellTiter-Glo, qHTS (AID 1347063; cut-off not given, nearly all actives have AC50 up to about 30 µM;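 also: compound exposure lasted 48 hours before the viability readout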); settings: SU-DIPG-IV viability, CellTiter-Glo ATP luminescence
[3] = SU-DIPG-VI glioma cell viability, MIPE4.0 library, CellTiter-Glo luminescence, qHTS (AID 1347066; cut-off not given, nearly all actives have AC50 up to about 30 µM;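 also: cells exposed to compound for 48 hours before readout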); settings: CellTiter-Glo ATP luminescence
[4] = sensitizers of A549 cells to miR-34 induction, primary screen, imaging, A549 dox-inducible miR-34, nuclei and caspase counts (AID 1347080;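 active = compounds whose cell count with miR-34 switched on is under 0.7 times the count with it off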); settings: A549 miR-34 inducible, Hoechst nuclei count, 48 h
[5] = modifiers of HSF1 nuclear foci, imaging, Selleck Cancer Library (AID 1347162; in the data active = plate-normalised HSF1 focus index below about 0.46); settings: human cells, at 10 µM; SSMD: measured here: HSF1 foci SSMD mean; cell count: measured here: cell number; plate-normalised HSF1 focus index: stronger effect = lower value
[6] = survival rescue of mitochondrial mutant cells in low glucose, primary screen, MELAS cybrids, Rieske KO mouse fibroblasts, CellTiter-Glo (AID 1508586;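 active = mean z-score across replicates of 1.96 or higher in either the MELAS or the Rieske mutant cell line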;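 also: z relative to plate mean and SD of compound and empty wells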)
[7] = LFS_MB_P medulloblastoma growth inhibition, cell-based, chromothripsis tumors, cisplatin or BGB combos (AID 1671449); settings: LFS_MB_P medulloblastoma cells;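 also: cells exposed for 96 hours; 0% = vehicle DMSO and 100% = killing by high DMSO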
[8] = HDN33 neuroblastoma growth inhibition, cell-based, chromothripsis tumors, cisplatin or BGB combos (AID 1671450); settings: HDN33 neuroblastoma cells, stronger effect = higher value;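 also: cells exposed to compound for four days; 0% = vehicle DMSO and 100% = cell killing by high DMSO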
[9] = ICB984 medulloblastoma cell growth inhibition, synergistic combos for chromothripsis tumors, cisplatin or BGB combos (AID 1671451; call rule not given here;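 also: cells exposed for 96 hours before readout; 0% = vehicle DMSO and 100% = killing by high DMSO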); settings: ICB984 medulloblastoma cells, drug combinations, stronger effect = higher value
[10] = LFS_MB_1R medulloblastoma cell growth inhibition, synergistic combos for chromothripsis tumors, cisplatin or BGB combos (AID 1671452); settings: LFS_MB_1R medulloblastoma cells, stronger effect = higher value;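 also: cells exposed for 96 hours before readout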
[11] = HTB85 osteosarcoma cell growth inhibition, synergistic combos for chromothripsis tumors, BGB or cisplatin IC20 combos (AID 1671453); settings: HTB85 osteosarcoma cells, drug combinations, stronger effect = higher value;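 also: cells exposed for 96 hours before readout; 0% = vehicle DMSO and 100% = high DMSO killing control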
[12] = MDA-MB-436 breast carcinoma cell growth inhibition, synergistic combos for chromothripsis tumors, BGB or cisplatin combos (AID 1671458; call rule not given here;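 also: cells exposed for 96 hours; 0% = vehicle DMSO and 100% = killing by high DMSO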); settings: MDA-MB-436 breast carcinoma growth inhibition, drug combinations, stronger effect = higher value
[13] = growth inhibition of BT084 medulloblastoma cells, cell-based, ICGC_MB145, cisplatin and BGB IC40 combos (AID 1671461); settings: drug combinations, stronger effect = higher value;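 also: cells exposed to drugs for 96 hours; 0% = vehicle DMSO and 100% = high DMSO full killing control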
[14] = growth inhibition of RCMB18 medulloblastoma cells, cell-based, cisplatin and BGB IC40 combos (AID 1671462); settings: stronger effect = higher value;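 also: cells exposed to compound for four days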
[15] = growth inhibition of CRL1545 osteosarcoma cells, cell-based, cisplatin and BGB IC20 combos (AID 1671464); settings: stronger effect = higher value;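 also: cells exposed to compound for 96 hours before readout; 0% = vehicle DMSO and 100% = high DMSO killing control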
[16] = growth inhibition of DIPG glioma cells, dose response, cell-based, JHH-DIPG-1, MIPE4.0, CellTiter-Glo, qHTS (AID 1347062; cut-off not given, nearly all actives have AC50 up to about 27 µM); settings: JHH-DIPG-1 viability, CellTiter-Glo ATP luminescence
[17] = viability loss in pontine glioma line – cell-based, SU-DIPG-XXV, MIPE5.0, CellTiter-Glo, qHTS, dose response (AID 1347065; cut-off not given, nearly all actives have AC50 up to about 26 µM;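 also: cells exposed to compound for 48 hours before ATP readout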); settings: CellTiter-Glo ATP luminescence
[18] = SU-DIPG-XXV glioma cell viability, MIPE5.0 library, qHTS (AID 1347068; cut-off not given, nearly all actives have IC50 up to about 30 µM)
[19] = JHH-DIPG-1 glioma cell viability, MIPE5.0 library, CellTiter-Glo luminescence, qHTS (AID 1347067; cut-off not given, nearly all actives have AC50 up to about 26 µM;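 also: cells exposed to compound for 48 hours before readout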); settings: JHH-DIPG-1 glioma viability, CellTiter-Glo ATP luminescence
[20] = stronger effect = lower value, cell number ratio, induced over uninduced
[21] = measured here: relative caspase fold change +Dox/-Dox
[22] = measured here: total cells with miR-34 induction, stronger effect = lower value
[23] = measured here: total cells without miR-34 induction
[24] = MELAS cybrid survival, CellTiter-Glo 48 h, stronger effect = higher value
[25] = Rieske KO mouse fibroblast survival, CellTiter-Glo 72 h
[26] = measured here: combination with BGB IC40, at 0.05 µM
[27] = measured here: with BGB IC20 combination, at 0.5 µM
[28] = measured here: with cisplatin IC20 combination, at 0.5 µM
[29] = measured here: combination with cisplatin, at 0.5 µM

Which outcome [1] does the source give for `CNCc1ccc(-c2[nH]c3cc(F)cc4c3c2CCNC4=O)cc1` here?
Its outcome is “inactive”.

What about the outcome [2] of the same compound?
The outcome was “inactive”.

And the outcome [3]?
The outcome was “inactive”.

What about the fold change [4, 20] of the same compound?
Its fold change is 0.956 (inactive).

What about the fold change [4, 21] of the same compound?
The fold change was 1.62.

What about the cell count [4, 22] of the same compound?
Its cell count is 6530.

What about the cell count [4, 23] of the same compound?
Its cell count is 6840.

And the SSMD [5]?
Its SSMD is 2.12.

What about the cell count [5] of the same compound?
Its cell count is 7610.

What about the plate-normalised HSF1 focus index [5] of the same compound?
Its plate-normalised HSF1 focus index is 1.13 (inactive).

And the z-score [6, 24]?
Its z-score is -0.49 (inactive).

And the z-score [6, 25]?
The z-score was -0.266.

What about the inhibition ([7]; at 0.5 µM, stronger effect = higher value) of the same compound?
Its inhibition is 11.2% (inactive) and -4.36% (inactive).

And the inhibition ([7]; measured here: combination with BGB IC20, at 0.005 µM)?
The inhibition was -33.6% and -11.5%.

What about the inhibition ([7]; measured here: combination with BGB IC40, at 0.005 µM) of the same compound?
The inhibition was -21.8% and 22.8%.

And the inhibition [7, 26]?
Its inhibition is -33.3% and -12.4%.

And the inhibition ([7]; measured here: combination with cisplatin, at 0.5 µM, stronger effect = higher value)?
Its inhibition is -17.5% and -5.55%.

And the inhibition ([7]; measured here: combination with cisplatin, at 5 µM, stronger effect = higher value)?
The inhibition was -45.3% and -35.9%.

And the inhibition ([8]; BGB combo, at 5 µM)?
The inhibition was -25.2% and 11.9%.

And the inhibition ([8]; at 0.5 µM)?
Its inhibition is -14.8% (inactive) and 14.3% (inactive).

What about the inhibition ([8]; cisplatin combo, at 5 µM) of the same compound?
Its inhibition is -4.69% and 14.3%.

And the inhibition [8, 27]?
Its inhibition is -21.7% and 13.3%.

What about the inhibition [8, 28] of the same compound?
The inhibition was -14.7% and 11.6%.

What about the inhibition ([8]; single agent, at 5 µM) of the same compound?
The inhibition was 9.94% and 30.8%.

What about the inhibition ([9]; BGB IC20 combo, at 0.005 µM) of the same compound?
Its inhibition is -15.3% and 7.74%.

What about the inhibition ([9]; BGB IC40 combo, at 0.005 µM) of the same compound?
The inhibition was -14.9% and -10.3%.

What about the inhibition ([9]; BGB IC40 combo, at 0.05 µM) of the same compound?
Its inhibition is -15.6% and -2.1%.

And the inhibition ([9]; at 0.5 µM)?
The inhibition was -18% (inactive) and -11.9% (inactive).

And the inhibition ([9]; cisplatin combo, at 0.05 µM)?
Its inhibition is -19.7% and -5.77%.

And the inhibition ([9]; cisplatin combo, at 0.5 µM)?
The inhibition was -11.2% and -6.08%.

And the inhibition ([9]; cisplatin combo, at 5 µM)?
Its inhibition is -48.3% and -31.5%.

And the inhibition ([9]; measured here: 5 uM single agent, at 5 µM)?
Its inhibition is 4.24% and 12.5%.

And the inhibition ([10]; at 0.5 µM)?
The inhibition was -10.6% (inactive) and -7.69% (inactive).

What about the inhibition [10, 26] of the same compound?
Its inhibition is -6.36% and 4.87%.

What about the inhibition [10, 29] of the same compound?
Its inhibition is 19.1% and -25%.

And the inhibition ([10]; measured here: combination with cisplatin, at 5 µM)?
Its inhibition is -18.5% and -25.3%.

And the inhibition ([11]; at 0.5 µM)?
Its inhibition is -0.57% (inactive) and 3.23% (inactive).

And the inhibition ([11]; measured here: with BGB IC20, at 0.5 µM)?
The inhibition was -24.5% and -14.6%.

What about the inhibition ([11]; measured here: with BGB IC20, at 5 µM) of the same compound?
Its inhibition is -20.2% and -0.361%.

And the inhibition ([11]; measured here: with cisplatin IC20, at 0.5 µM)?
Its inhibition is 6.68% and 16.2%.

What about the inhibition ([11]; measured here: with cisplatin IC20, at 5 µM) of the same compound?
The inhibition was -9.57% and 9.16%.

And the inhibition ([11]; single agent, at 5 µM)?
Its inhibition is -2.29% and 13.1%.

What about the inhibition ([12]; at 0.5 µM) of the same compound?
Its inhibition is 2.86% (inactive) and 14.9% (inactive).

What about the inhibition ([12]; measured here: BGB combination, at 0.5 µM) of the same compound?
Its inhibition is -19.1% and 0.063%.

And the inhibition ([12]; measured here: BGB combination, at 5 µM)?
Its inhibition is -12.9% and -16%.

What about the inhibition ([12]; measured here: cisplatin combination, at 0.5 µM) of the same compound?
The inhibition was 9.87% and 19.6%.

And the inhibition ([12]; measured here: cisplatin combination, at 5 µM)?
Its inhibition is 31.2% and 24.2%.

And the inhibition ([13]; at 0.5 µM)?
The inhibition was -22% (inactive) and 7.71% (inactive).

And the inhibition ([13]; cisplatin combination, at 0.5 µM)?
Its inhibition is -60.7% and -23.3%.

And the inhibition ([13]; cisplatin combination, at 5 µM)?
Its inhibition is -41.6% and -18%.

And the inhibition ([13]; measured here: BGB IC40 combination 0.05 uM, at 0.05 µM)?
The inhibition was 24.6% and 0.2%.

And the inhibition ([13]; single agent, at 5 µM)?
The inhibition was -4.29% and -11.5%.

And the inhibition ([14]; at 0.5 µM)?
Its inhibition is -28.5% (inactive) and -5.9% (inactive).

What about the inhibition ([14]; cisplatin combo, at 5 µM) of the same compound?
The inhibition was -30.1% and -29%.

What about the inhibition ([14]; measured here: BGB IC40 combination, at 0.05 µM) of the same compound?
The inhibition was -11.1% and 4.25%.

And the inhibition [14, 29]?
Its inhibition is -71.1% and 1.49%.

And the inhibition ([14]; single agent, at 5 µM)?
The inhibition was -19.5% and -1.31%.

What about the inhibition ([15]; at 0.5 µM) of the same compound?
Its inhibition is 3.62% (inactive) and -10.7% (inactive).

What about the inhibition [15, 27] of the same compound?
Its inhibition is -15.5% and 1.35%.

And the inhibition [15, 28]?
The inhibition was 11.8% and -18.6%.

What about the inhibition ([15]; single agent, at 0.05 µM) of the same compound?
Its inhibition is 15.8% and 33%.

And the inhibition ([15]; single agent, at 5 µM)?
The inhibition was 1.41% and -6.63%.

For `O=C1C(CCC(O)c2ccc(F)cc2)C(c2ccc(O)cc2)N1c1ccc(F)cc1` (stereo not given), which outcome [1] is on record?
Its outcome is “inactive”.

And the outcome [16]?
Its outcome is “inactive”.

What about the outcome [3] of the same compound?
The outcome was “inactive”.

What about the fold change [4, 20] of the same compound?
The fold change was 0.893 (inactive) and 0.906 (inactive).

What about the fold change [4, 21] of the same compound?
Its fold change is 1.57 and 0.763.

And the cell count [4, 22]?
Its cell count is 7660 and 7830.

What about the cell count [4, 23] of the same compound?
Its cell count is 8580 and 8640.

What about the z-score [6, 24] of the same compound?
Its z-score is -0.505 (inactive).

What about the z-score [6, 25] of the same compound?
The z-score was -0.0457.

With `O=C(C1CC1)N1CC[C@@H](Cn2c(-c3ccc(-c4ccc5occc5c4)cc3)nc3cnccc32)C1` as the compound, how does the outcome [1] read?
The outcome was “inactive”.

And the AC50 [17]?
Its AC50 is 18.6 µM (active).

What about the outcome [3] of the same compound?
The outcome was “inactive”.

And the outcome [18]?
Its outcome is “inactive”.

What does the source list for `CS(=O)(=O)N(Cc1ccco1)CC(O)Cn1c2ccccc2c2ccccc21` (stereo not given)?
outcome [1]: inactive; outcome [17]: inactive; outcome [3]: inactive; outcome [19]: inactive; outcome [18]: inactive
